Among the data in PubChem BioAssay (NCATS) are Potency values, retold here.

Records with an inconclusive call do not appear. Activity calls are given as the source filed them. Calls come from the whole dose curve; as a rule, active = well fitted curve in the direction sought with a large enough effect; inconclusive = small, poorly fitted or top-dose-only effect, or another doubt; inactive = no such curve, though single readings can be large; an effect the other way counts as inactive or inconclusive.
Note: nearly all actives have a fitted effect of over 35% in size.
Potency is the fitted concentration of half-maximal effect.

The nature of the first assay: Quantitative High-Throughput drug screen in 47 multiple myeloma cell lines against the NCATS MIPE library collection: KHM11_PLB cell viability assay (AID 1918962). The settings on record: KHM11 myeloma cell viability, CellTiter-Glo ATP luminescence, 48 h; series mostly up to 45.8 µM. A digest of the protocol: (§1)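 CellTiter-Glo luminescence (ATP) after 48 h compound exposure, 37C/5% CO2; 500 cells/well; MIPE 4.0 approved/investigational drugs pinned in; DMSO = 100%, media only = 0% viability.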
In general terms: In ATP-based viability assays light output follows the ATP content of the culture.
Consider `c1ccc2c(CN3CCNCC3)cccc2c1`, for which the Potency entry is “inactive”.

Consider `CSCC[C@@H](NC(=O)[C@@H](Cc1ccccc1)NC(=O)CNC(=O)CNC(=O)[C@@H](N)Cc1ccc(O)cc1)C(=O)O`, for which the Potency entry is “inactive”.

As for `COCC1(CO)C(=O)C2CCN1CC2` (stereo not drawn), the Potency is 7.43 µM (active).

In the case of `COc1cccc2c1[C@]13CCN(CC4CC4)[C@H](C2)[C@]1(OC)CCC(=O)C3`, the Potency entry was “inactive”.

Consider `CN1CCN(c2ccc([N+](=O)[O-])c3no[n+]([O-])c23)CC1`, for which the Potency is 14.8 µM (active).

For the molecule `Cc1ccccc1-n1c(Cn2ncc3c(N)ncnc32)nc2cccc(C)c2c1=O`, the Potency is 0.332 µM (active).

`CCOC(=O)c1cncn1[C@H](C)c1ccccc1`: the Potency result was “inactive”.

For `COc1ccc(C(=O)c2c(C)n(CCN3CCOCC3)c3cc(I)ccc23)cc1`, the Potency result is “inactive”.

As for `CC1=C(O)C(=O)C=C2C1=CC=C1[C@@]2(C)CC[C@@]2(C)[C@@H]3C[C@](C)(C(=O)O)CC[C@]3(C)CC[C@]12C`, the Potency is 0.743 µM (active).

Consider `CC(C)N[C@@H]1CCn2c(=O)[nH]c3cccc(c32)[C@@H]1O`, for which the Potency was 13.2 µM (active).

In the case of `CC[C@@]1(O)C(=O)OCc2c1cc1n(c2=O)Cc2cc3ccccc3nc2-1`, the Potency was 0.235 µM (active).

`CC[C@@H]1[C@@H](C)O[C@@](O)([C@@H](C)[C@H](O)[C@H](C)[C@H]2OC(=O)C=CC=C[C@@H](C)[C@@H]([C@@H](C)[C@@H](O)[C@H](C)[C@@]3(O)C[C@H](O[C@H]4C[C@H](O)[C@H](O)[C@H](C)O4)[C@H](CC)[C@@H](C)O3)OC(=O)C=CC=C[C@@H]2C)C[C@H]1O[C@H]1C[C@H](O)[C@H](O)[C@H](C)O1`: the Potency is 1.05 µM (active).

With `COc1ccc2c(c[n+](C)c3c4cc5c(cc4ccc23)OCO5)c1OC`, the Potency is 6.62 µM (active).

`C[C@@H]1CC[C@@]2(OC1)O[C@H]1C[C@H]3[C@@H]4CC=C5C[C@@H](O[C@@H]6O[C@H](CO)[C@@H](O[C@@H]7O[C@@H](C)[C@H](O)[C@@H](O)[C@@H]7O)[C@H](O)[C@@H]6O[C@@H]6O[C@@H](C)[C@H](O)[C@@H](O)[C@@H]6O)CC[C@]5(C)[C@@H]4CC[C@]3(C)[C@@H]1[C@H]2C`: the Potency is 2.96 µM (active).

As for `C1=C2CCCN[C@H]2[C@@H]2C[C@H]1[C@@H]1CCCCN1C2`, the Potency result was “inactive”.

Consider `COc1cc2cc(c1Cl)N(C)C(=O)C[C@H](OC(=O)C(C)C)[C@]1(C)O[C@H]1[C@H](C)[C@@H]1C[C@@](O)(NC(=O)O1)[C@H](OC)C=CC=C(C)C2`, for which the Potency entry is “inactive”.

In the case of `O=S(=O)(CC1CS1)c1ccc(Oc2ccccc2)cc1` (stereo not drawn), the Potency was 14.8 µM (active).

Turning to `CCCC[N+]1(C)[C@H]2CC(OC(=O)[C@H](CO)c3ccccc3)C[C@H]1[C@H]1O[C@H]12` (stereo partly drawn), the Potency result was “inactive”.

Turning to `O=c1[nH]c2ccc(Cl)cc2c(N[C@@H]2CN3CCC2CC3)c1-c1nc2ccccc2[nH]1`, the Potency is 0.235 µM (active).

For the molecule `CCN1CCN(C(=O)Cc2ccc(Nc3ncc(F)c(Nc4ccc(C(=O)Nc5ccccc5Cl)cc4)n3)cc2)CC1`, the Potency was 2.35 µM (active).

As to `CCOP(=O)(OCC)C(C)NC(=O)N(CCCl)N=O` (stereo not drawn), the Potency entry is “inactive”.

As for `CC(C)N(CCNC(=O)CN1CCCC1=O)C(C)C`, the Potency result was “inactive”.

Regarding `CC(C)[C@]12O[C@@H]1[C@@H]1O[C@]13[C@]1(O[C@H]1C[C@@H]1C4=C(CC[C@@]13C)C(=O)OC4)[C@H]2O`, the Potency entry is “inactive”.

With `CC(N[C@H]1C[C@H]1c1ccccc1)c1ccc2c(c1)OCCO2` (stereo partly drawn), the Potency result is “inactive”.

On to `O=C(N[C@H]1CN2CCC1CC2)c1ccc(Cl)cc1`, for which the Potency entry is “inactive”.

For the molecule `CCCCCC[C@H]1C(=O)O[C@H](C)[C@H](NC(=O)c2cccc(NC=O)c2O)C(=O)O[C@@H](C)[C@@H]1OC(=O)CC(C)C`, the Potency is 0.105 µM (active).

On to `CN(C)[C@@H]1C(=O)C(C(N)=O)=C(O)[C@@]2(O)C(=O)C3=C(O)c4c(O)cccc4[C@@](C)(O)[C@H]3[C@H](O)[C@@H]12`, for which the Potency was 7.43 µM (active).

Take `CC(C)(O)C=CC(=O)[C@](C)(O)[C@H]1[C@H](O)C[C@]2(C)[C@@H]3CC=C4[C@@H](C=C(O)C(=O)C4(C)C)[C@]3(C)C(=O)C[C@@]12C`: the Potency is 0.0418 µM (active).

Another assay in a line: Quantitative High-Throughput drug screen in 47 multiple myeloma cell lines against the NCATS MIPE library collection: JIM3_ECACC cell viability assay (AID 1918963). The settings on record: JIM3 myeloma viability, CellTiter-Glo ATP, 48 h; series mostly up to 45.8 µM. A digest of the protocol: as §1
With `c1ccc2c(CN3CCNCC3)cccc2c1`, the Potency result is “inactive”.

As for `CSCC[C@@H](NC(=O)[C@@H](Cc1ccccc1)NC(=O)CNC(=O)CNC(=O)[C@@H](N)Cc1ccc(O)cc1)C(=O)O`, the Potency entry was “inactive”.

Consider `COCC1(CO)C(=O)C2CCN1CC2` (stereo not drawn), for which the Potency is 18.7 µM (active).

Turning to `CCNC(=O)C[C@@H]1N=C(c2ccc(Cl)cc2)c2cc(OC)ccc2-n2c(C)nnc21`, the Potency was 6.62 µM (active).

With `COc1cccc2c1[C@]13CCN(CC4CC4)[C@H](C2)[C@]1(OC)CCC(=O)C3`, the Potency result was “inactive”.

As for `CN1CCN(c2ccc([N+](=O)[O-])c3no[n+]([O-])c23)CC1`, the Potency is 23.5 µM (active).

For the molecule `O=C1C=CC[C@@H]2[C@H]3CCCN4CCC[C@@H](CN12)[C@@H]34`, the Potency result was “inactive”.

For the molecule `CCc1c(C(=O)C(N)=O)c2c(OCC(=O)O)cccc2n1Cc1ccccc1`, the Potency entry was “inactive”.

As for `Cc1ccccc1-n1c(Cn2ncc3c(N)ncnc32)nc2cccc(C)c2c1=O`, the Potency was 0.418 µM (active).

On to `CCOC(=O)c1cncn1[C@H](C)c1ccccc1`, for which the Potency result is “inactive”.

With `COc1ccc(C(=O)c2c(C)n(CCN3CCOCC3)c3cc(I)ccc23)cc1`, the Potency was 13.2 µM (active).

As to `O=[N+]([O-])c1ncc[nH]1`, the Potency entry is “inactive”.

Take `CC1=C(O)C(=O)C=C2C1=CC=C1[C@@]2(C)CC[C@@]2(C)[C@@H]3C[C@](C)(C(=O)O)CC[C@]3(C)CC[C@]12C`: the Potency is 0.662 µM (active).

As for `CC(C)N[C@@H]1CCn2c(=O)[nH]c3cccc(c32)[C@@H]1O`, the Potency is 9.35 µM (active).

`CC[C@@]1(O)C(=O)OCc2c1cc1n(c2=O)Cc2cc3ccccc3nc2-1`: the Potency was 0.264 µM (active).

As for `CC[C@@H]1[C@@H](C)O[C@@](O)([C@@H](C)[C@H](O)[C@H](C)[C@H]2OC(=O)C=CC=C[C@@H](C)[C@@H]([C@@H](C)[C@@H](O)[C@H](C)[C@@]3(O)C[C@H](O[C@H]4C[C@H](O)[C@H](O)[C@H](C)O4)[C@H](CC)[C@@H](C)O3)OC(=O)C=CC=C[C@@H]2C)C[C@H]1O[C@H]1C[C@H](O)[C@H](O)[C@H](C)O1`, the Potency is 0.935 µM (active).

For the molecule `COc1ccc2c(c[n+](C)c3c4cc5c(cc4ccc23)OCO5)c1OC`, the Potency is 7.43 µM (active).

`C[C@@H]1CC[C@@]2(OC1)O[C@H]1C[C@H]3[C@@H]4CC=C5C[C@@H](O[C@@H]6O[C@H](CO)[C@@H](O[C@@H]7O[C@@H](C)[C@H](O)[C@@H](O)[C@@H]7O)[C@H](O)[C@@H]6O[C@@H]6O[C@@H](C)[C@H](O)[C@@H](O)[C@@H]6O)CC[C@]5(C)[C@@H]4CC[C@]3(C)[C@@H]1[C@H]2C`: the Potency was 3.72 µM (active).

`C1=C2CCCN[C@H]2[C@@H]2C[C@H]1[C@@H]1CCCCN1C2`: the Potency entry was “inactive”.

With `Cc1c(C(=O)Nc2cccc(C(F)(F)F)c2)cc(-c2ccccc2)n1CCCN1CCOCC1`, the Potency is 20.9 µM (active).

Regarding `COc1cc2cc(c1Cl)N(C)C(=O)C[C@H](OC(=O)C(C)C)[C@]1(C)O[C@H]1[C@H](C)[C@@H]1C[C@@](O)(NC(=O)O1)[C@H](OC)C=CC=C(C)C2`, the Potency result was “inactive”.

Consider `O=S(=O)(CC1CS1)c1ccc(Oc2ccccc2)cc1` (stereo not drawn), for which the Potency was 16.6 µM (active).

On to `CCCC[N+]1(C)[C@H]2CC(OC(=O)[C@H](CO)c3ccccc3)C[C@H]1[C@H]1O[C@H]12` (stereo partly drawn), for which the Potency result is “inactive”.

With `O=c1[nH]c2ccc(Cl)cc2c(N[C@@H]2CN3CCC2CC3)c1-c1nc2ccccc2[nH]1`, the Potency was 0.0743 µM (active).

`CCN1CCN(C(=O)Cc2ccc(Nc3ncc(F)c(Nc4ccc(C(=O)Nc5ccccc5Cl)cc4)n3)cc2)CC1`: the Potency is 3.72 µM (active).

With `COc1ccc(CC2NCCc3cc(OC)c(OC)cc32)cc1OC` (stereo not drawn), the Potency result was “inactive”.

`CCOP(=O)(OCC)C(C)NC(=O)N(CCCl)N=O` (stereo not drawn): the Potency result was “inactive”.

As for `CCOC(=O)Nc1ccc(NCc2ccc(F)cc2)cc1N`, the Potency result is “inactive”.

As for `Cc1ccccc1-n1c(Cn2cnc3c(N)ncnc32)nc2cccc(C)c2c1=O`, the Potency was 1.05 µM (active).

`CC(C)N(CCNC(=O)CN1CCCC1=O)C(C)C`: the Potency result was “inactive”.

As to `CC(C)[C@]12O[C@@H]1[C@@H]1O[C@]13[C@]1(O[C@H]1C[C@@H]1C4=C(CC[C@@]13C)C(=O)OC4)[C@H]2O`, the Potency result was “inactive”.

Turning to `CC(N[C@H]1C[C@H]1c1ccccc1)c1ccc2c(c1)OCCO2` (stereo partly drawn), the Potency entry was “inactive”.

Regarding `O=C(N[C@H]1CN2CCC1CC2)c1ccc(Cl)cc1`, the Potency entry was “inactive”.

Regarding `CCCCCC[C@H]1C(=O)O[C@H](C)[C@H](NC(=O)c2cccc(NC=O)c2O)C(=O)O[C@@H](C)[C@@H]1OC(=O)CC(C)C`, the Potency was 0.0469 µM (active).

Turning to `CC(C)(O)C=CC(=O)[C@](C)(O)[C@H]1[C@H](O)C[C@]2(C)[C@@H]3CC=C4[C@@H](C=C(O)C(=O)C4(C)C)[C@]3(C)C(=O)C[C@@]12C`, the Potency was 0.105 µM (active).
